Test results published in PubChem BioAssay (NCATS).
Records with an inconclusive call do not appear. Active and inactive are the calls of the source. Calls follow the shape of the dose curve; as a rule, active = well fitted inhibition curve with a large enough effect; inconclusive = small, poorly fitted or top-dose-only effect; inactive = flat fitted curve, though single readings scatter.

Experiments:
Assay in all cases: Cytotoxic Profiling of Annotated Libraries Using Quantitative High-Throughput Screening (AID 1296008); also: nearly all actives have a fitted effect of over 60% in size
Conditions in all cases: Five cell lines viability, CellTiter-Glo ATP luminescence, 48-72 h; max response: active compounds read low
[1] = tested on: CRL-7250
How it was run: (§1)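 Compounds were pin-transferred onto cells and incubated 48 or 72 hr at 37 degree Celsius, 95% humidity. CellTiter-Glo was added, plates sat 10 min at room temperature, then ATP-coupled luminescence was imaged as the viability read-out.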

[2] = tested on: HaCat
How it was run: as §1

[3] = tested on: KB-3-1
How it was run: as §1

[4] = tested on: NIH3T3
How it was run: as §1
% is scaled to controls: 0 for no effect and ±100 for the full control effect; potency is read from the fitted curve at half-maximal effect.

COc1c(F)cccc1C(=O)N1C[C@@H](C)CC[C@H]1CNc1ccc(Br)cn1
inactive: max response [1] -14.6% | max response [2] 1.51% | max response [3] -16% | max response [4] -27.7%

CC(=O)O[C@H]1C[C@@](O)(C(C)C)[C@@H]2[C@@H](OC(=O)c3ccc(O)cc3)CC(C)=CC[C@@]12C
inactive: max response [1] 3.65% | max response [2] -1.16% | max response [3] 6.43% | max response [4] -25.3%

COCCNCc1ccc(-c2cc3nccc(Oc4ccc(NC(=O)C5(C(=O)Nc6ccc(F)cc6)CC5)cc4F)c3s2)nc1
active: Potency [1] 18.4 µM | Potency [2] 23.1 µM | Potency [3] 6.51 µM | Potency [4] 0.731 µM

Cc1ccc(C)c(NC(=O)[C@@H]2CCCN2S(=O)(=O)c2cccc3cccnc23)c1
inactive: max response [1] -9.22% | max response [2] -26.4% | max response [3] 9.71% | max response [4] -29.5%

O=C(O)CCc1nccc2c1[nH]c1ccccc12
inactive: max response [1] -19.9% | max response [2] 3.67% | outcome [3] | max response [4] -2.87%

CCc1c(Cl)c(O)c(Cl)c(O)c1C(=O)O[C@H]1[C@H](O)[C@H](OC)[C@H](OC/C2=C\C=C\C[C@H](O)/C(C)=C\[C@H](CC)[C@@H](O[C@@H]3OC(C)(C)[C@@H](OC(=O)C(C)C)[C@H](O)[C@@H]3O)/C(C)=C/C(C)=C/C[C@@H]([C@@H](C)O)OC2=O)O[C@@H]1C
inactive: outcome [1] | max response [2] -22.3% | max response [3] -8.77% | outcome [4]

Cc1ccc(C2(C(=O)N3CCC(n4nc(-c5ccccc5)oc4=O)CC3)CC2)cc1
inactive: max response [1] -18.3% | max response [2] -7.48% | max response [3] -8.37% | max response [4] -1.74%
